Target: NF-kB p65/p50 heterodimer (Homo sapiens, UniProt Q04206;P19838 Q04206:1-551,P19838:1-433)
Assay: EMSA; competition against labelled probe 113/114
Conditions: protein: extract; tags: nuclear extract of LPS-stimulated THP-1 cells; dsDNA, one strand shown; PS at the 4 most 3' linkages of both strands
Source text: The EMSA assay was employed to characterize oligonucleotide decoys for the NF-κB transcription factor. […] Using the above modified oligonucleotides to compete for binding for the above-mentioned NF-κB family members, it was possible to compare the binding affinity of these oligonucleotides against the high affinity radiolabeled probe and each other. This assay has also enabled the design of a decoy which selectively binds particular members of the NF-κB family. By using increasing concentrations of various oligonucleotides, it was observed that, by deleting or changing targeted residues in the binding site, it was possible to specifically decrease the binding of the decoy molecule to p50/p50 homodimers, while retaining the affinity for p65/p50 and cRel/p50 heterodimers.
The NF-κB gel shift assays (EMSA) were performed as follows. A double-stranded oligonucleotide containing a consensus NF-κB binding site (5′ […].GGC 3′) (SEQ ID NO: 26) was end-labeled with γ³²P-ATP using T4 Polynucleotide Kinase (Promega). […] The dried gels were imaged and quantitated using a Typhoon 8600 Phosphorlmager (Amersham) and ImageQuant software. […]

NF-kB p65/p50 heterodimer, sequence (Q04206 whole entry, chain 1 of 2): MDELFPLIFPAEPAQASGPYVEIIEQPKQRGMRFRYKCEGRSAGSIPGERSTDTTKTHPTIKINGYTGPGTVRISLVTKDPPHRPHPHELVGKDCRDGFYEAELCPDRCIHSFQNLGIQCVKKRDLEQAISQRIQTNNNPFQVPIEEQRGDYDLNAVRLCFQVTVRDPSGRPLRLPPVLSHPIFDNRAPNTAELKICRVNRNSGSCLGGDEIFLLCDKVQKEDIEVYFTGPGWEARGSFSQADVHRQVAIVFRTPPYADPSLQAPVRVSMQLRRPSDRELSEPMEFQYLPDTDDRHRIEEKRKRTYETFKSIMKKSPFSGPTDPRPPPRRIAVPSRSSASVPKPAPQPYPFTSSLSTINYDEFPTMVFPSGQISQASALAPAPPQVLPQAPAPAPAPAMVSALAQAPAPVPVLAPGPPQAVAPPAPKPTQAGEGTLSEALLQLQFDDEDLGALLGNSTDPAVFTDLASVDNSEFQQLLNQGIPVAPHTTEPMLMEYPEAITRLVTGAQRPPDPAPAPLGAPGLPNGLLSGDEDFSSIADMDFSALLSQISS
NF-kB p65/p50 heterodimer, sequence (P19838 1-433, chain 2 of 2): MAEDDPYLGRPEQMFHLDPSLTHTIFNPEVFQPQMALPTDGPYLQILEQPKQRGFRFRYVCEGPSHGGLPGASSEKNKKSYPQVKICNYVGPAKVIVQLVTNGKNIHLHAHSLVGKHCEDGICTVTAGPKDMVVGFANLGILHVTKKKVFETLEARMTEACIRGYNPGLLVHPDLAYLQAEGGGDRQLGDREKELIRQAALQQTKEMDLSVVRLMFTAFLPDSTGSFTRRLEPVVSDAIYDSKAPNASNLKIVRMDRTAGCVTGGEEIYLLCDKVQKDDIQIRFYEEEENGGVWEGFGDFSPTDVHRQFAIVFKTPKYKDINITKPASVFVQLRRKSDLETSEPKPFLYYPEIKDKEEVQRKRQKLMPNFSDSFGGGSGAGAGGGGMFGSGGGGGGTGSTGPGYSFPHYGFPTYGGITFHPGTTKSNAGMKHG

With AGTTGAGGACTTTCCAGGC the IC50 was 85 fold molar excess.

— patent US20060069055, “Delivery of polynucleotides” (published 2006)
